Results filed as inconclusive are left out. Activity calls are given as the source filed them. Unless noted, calls come from the whole dose curve; as a rule, active = well fitted curve in the direction sought with a large enough effect in the repeat runs; inconclusive = weak or mixed curves; inactive = no such curve, though single readings can be large; an effect the other way counts as inactive or inconclusive.
How the values were obtained:
[1] = qHTS assay to identify small molecule agonists of the sonic hedgehog signaling (Shh) pathway (AID 1259368; calls by dose curve;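 note: NIH/3T3-derived 3T3Gli1-Luc cells carrying a stable Gli1-driven firefly luciferase reporter; series mostly up to about 92 µM; nearly all actives have a fitted effect of over 15% in size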)
Procedure, shortened: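 Luminescence was read after 30 min at room temperature with luciferase reagent. Before that, 3T3Gli1-Luc cells (NIH/3T3 clone, stable Gli1-Luc reporter; 2,000/well) were exposed to compounds for 24 hr at 37C, 5% CO2, compounds being added 4 hr post-plating.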

[2] = qHTS assay to identify small molecule antagonists of the sonic hedgehog signaling (Shh) pathway (AID 1259369; calls by dose curve; note: nearly all actives have a fitted effect of over 45% in size)
Procedure, shortened: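 Antagonist mode: compound added to 3T3 Gli1-Luc cells followed by conditioned-medium stimulation, 24 h at 37 C, 5% CO2. Inhibition taken as loss of Gli1-driven luciferase luminescence.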

[3] = biological target: Estrogen receptor beta (Homo sapiens) (UniProt Q92731); assay: qHTS assay to identify small molecule agonists of the estrogen receptor beta (ER-beta) signaling pathway (AID 1259377; active = well fitted activation curve with a large enough effect in the signal ratio in the repeat runs, not every such curve was filed as active; the % refers to the signal ratio)
Sequence of Estrogen receptor beta (Homo sapiens) (Q92731 whole entry, looked up): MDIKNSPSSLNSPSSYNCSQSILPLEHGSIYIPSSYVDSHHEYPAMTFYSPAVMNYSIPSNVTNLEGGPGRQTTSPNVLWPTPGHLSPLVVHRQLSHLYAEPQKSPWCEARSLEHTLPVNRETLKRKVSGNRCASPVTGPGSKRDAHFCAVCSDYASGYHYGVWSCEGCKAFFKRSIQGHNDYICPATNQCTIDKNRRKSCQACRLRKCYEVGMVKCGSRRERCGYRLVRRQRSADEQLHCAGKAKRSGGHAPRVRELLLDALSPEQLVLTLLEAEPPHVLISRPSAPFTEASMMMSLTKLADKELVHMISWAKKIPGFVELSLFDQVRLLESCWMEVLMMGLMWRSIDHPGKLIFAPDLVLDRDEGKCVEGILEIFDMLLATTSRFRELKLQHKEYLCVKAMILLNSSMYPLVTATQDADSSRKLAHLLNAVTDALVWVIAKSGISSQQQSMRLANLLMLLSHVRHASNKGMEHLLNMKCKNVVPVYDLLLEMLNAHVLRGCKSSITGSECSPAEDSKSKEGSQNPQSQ
Procedure, shortened: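 Measured by fluorescence intensity from a B/G FRET beta-lactamase substrate (2 h, room temperature) in ER-beta-UAS-bla HEK293T cells treated with DMSO-dissolved compounds for 16 hr at 37C and 5% CO2.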

[4] = qHTS assay to identify small molecule agonists of the androgen receptor (AR) signaling pathway in the presence of an antagonist - cell viability counter screen (AID 1259379);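 note: MDA-kb2 human breast cancer cells carrying an MMTV luciferase reporter; series mostly up to about 92 µM; nearly all actives have a fitted effect of over 25% in size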
Procedure, shortened: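 Cytotoxicity counter-screen run in the same wells as the nilutamide-challenged (3.0 µM final) AR agonist assay in MDA-kb2 cells. Compounds tested at 15 concentrations for 16 h, 37 °C without CO2; CellTiter-Fluor fluorescence read.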

[5] = qHTS assay to identify small molecule antagonists of the estrogen receptor beta (ER-beta) signaling pathway - cell viability counter screen (AID 1259382);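 note: HEK293T cells carrying ER-beta-UAS-bla reporter stimulated with estradiol; series mostly up to about 92 µM; nearly all actives have a fitted effect of over 55% in size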
Procedure, shortened: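 Cytotoxicity was measured in the same wells by CellTiter-Glo luminescence after 30 min at room temperature. Cells were ER-beta-bla HEK293T in charcoal-stripped serum, given compound together with 1 nM E2 and incubated 16 h at 37C.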

[6] = qHTS assay to identify small molecule agonists or antagonists of the thyroid stimulating hormone receptor (TSHR) signaling pathway - wild type cell line counter screen (AID 1259384; calls by dose curve)
Procedure, shortened: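 Counter screen in untransfected Hek293: compounds (15-point titration, triplicate) plus phosphodiesterase inhibitor Ro20-1724 added after 18 h plating; 30 min RT. Intracellular cAMP via competitive d2/cryptate immunoassay, 1 h incubation.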

[7] = biological target: Thyrotropin receptor (Homo sapiens) (UniProt P16473); assay: qHTS assay to identify small molecule antagonists of the thyroid stimulating hormone receptor (TSHR) signaling pathway (AID 1259385; calls by dose curve; note: nearly all actives have a fitted effect of over 20% in size)
Sequence of Thyrotropin receptor (Homo sapiens) (P16473 whole entry, looked up): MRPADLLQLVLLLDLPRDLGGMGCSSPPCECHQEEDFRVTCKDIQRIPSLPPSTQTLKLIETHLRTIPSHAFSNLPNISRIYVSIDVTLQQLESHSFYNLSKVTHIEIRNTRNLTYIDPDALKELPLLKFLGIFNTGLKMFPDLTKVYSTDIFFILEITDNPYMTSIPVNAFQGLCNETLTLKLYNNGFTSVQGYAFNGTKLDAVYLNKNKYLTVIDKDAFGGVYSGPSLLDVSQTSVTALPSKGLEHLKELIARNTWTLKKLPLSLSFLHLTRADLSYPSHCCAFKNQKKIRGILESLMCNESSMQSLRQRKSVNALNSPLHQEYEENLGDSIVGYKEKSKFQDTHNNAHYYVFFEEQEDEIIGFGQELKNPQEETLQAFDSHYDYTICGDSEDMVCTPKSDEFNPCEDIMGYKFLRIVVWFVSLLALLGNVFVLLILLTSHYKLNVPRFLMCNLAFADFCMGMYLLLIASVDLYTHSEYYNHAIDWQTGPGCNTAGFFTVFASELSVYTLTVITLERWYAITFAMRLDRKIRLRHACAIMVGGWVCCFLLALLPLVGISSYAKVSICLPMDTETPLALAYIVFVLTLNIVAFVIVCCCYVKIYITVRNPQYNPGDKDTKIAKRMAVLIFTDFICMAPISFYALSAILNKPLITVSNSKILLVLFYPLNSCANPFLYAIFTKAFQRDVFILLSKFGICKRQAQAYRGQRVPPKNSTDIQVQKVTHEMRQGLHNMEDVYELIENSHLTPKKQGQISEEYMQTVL
Procedure, shortened: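 Antagonist mode: compound-treated TSHR-expressing HEK293 cells were stimulated with 1.5 ng/mL TSH (final) in presence of Ro20-1724 for 30 min at RT. HTRF cAMP detection after 1 h; each compound tested at 15 concentrations, triplicate.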

[8] = qHTS assay to identify small molecule agonists of the estrogen receptor alpha (ER-alpha) signaling pathway in the presence of an antagonist - cell viability counter screen (AID 1259386); note: series mostly up to about 92 µM; nearly all actives have a fitted effect of over 30% in size
Procedure, shortened: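 Compounds tested at 15 concentrations for 22 h at 37C alongside 10.0nM (final) ICI-182,780 antagonist, in VM7Luc4E2 cells grown in phenol red-free, charcoal-stripped medium. Viability read by CellTiter-Fluor fluorescence after 1 h reagent incubation.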

[9] = biological target: Progesterone receptor (Homo sapiens) (UniProt P06401); assay: qHTS assay to identify small molecule agonists of the progesterone receptor (PR) signaling pathway (AID 1346784; calls by dose curve; note: nearly all actives have a fitted effect of over 30% in size)
Sequence of Progesterone receptor (Homo sapiens) (P06401 whole entry, looked up): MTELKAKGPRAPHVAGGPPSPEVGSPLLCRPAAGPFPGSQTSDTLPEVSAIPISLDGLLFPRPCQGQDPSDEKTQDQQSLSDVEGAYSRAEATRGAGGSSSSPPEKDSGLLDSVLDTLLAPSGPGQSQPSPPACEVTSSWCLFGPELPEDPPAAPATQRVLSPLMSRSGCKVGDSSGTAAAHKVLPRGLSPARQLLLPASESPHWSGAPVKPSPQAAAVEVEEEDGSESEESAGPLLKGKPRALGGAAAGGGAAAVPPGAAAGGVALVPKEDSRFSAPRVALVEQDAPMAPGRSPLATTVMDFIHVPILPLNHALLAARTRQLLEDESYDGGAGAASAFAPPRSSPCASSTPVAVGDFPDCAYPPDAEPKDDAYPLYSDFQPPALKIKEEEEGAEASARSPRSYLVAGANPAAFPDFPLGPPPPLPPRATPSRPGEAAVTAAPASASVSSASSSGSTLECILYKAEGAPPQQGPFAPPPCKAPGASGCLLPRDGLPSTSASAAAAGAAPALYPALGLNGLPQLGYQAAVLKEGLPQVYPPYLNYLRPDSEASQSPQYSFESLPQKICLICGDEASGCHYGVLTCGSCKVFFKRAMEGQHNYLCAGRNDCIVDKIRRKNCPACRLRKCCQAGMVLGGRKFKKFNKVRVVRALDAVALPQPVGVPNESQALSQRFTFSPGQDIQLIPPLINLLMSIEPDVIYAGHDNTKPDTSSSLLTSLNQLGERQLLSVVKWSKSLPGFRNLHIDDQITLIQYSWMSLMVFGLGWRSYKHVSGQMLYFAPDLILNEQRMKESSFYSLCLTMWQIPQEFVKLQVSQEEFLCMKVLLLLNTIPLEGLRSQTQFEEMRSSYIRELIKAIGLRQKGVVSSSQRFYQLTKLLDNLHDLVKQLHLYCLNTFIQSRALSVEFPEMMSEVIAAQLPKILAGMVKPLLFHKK
Procedure, shortened: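 The screen uses PR-UAS-bla HEK 293T cells in charcoal-stripped serum (2%). Compounds are applied for 16 hr at 37C after a 6 hr pre-incubation, and reporter activity is detected with a FRET beta-lactamase substrate after 2 hr at room temperature.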

[10] = biological target: Progesterone receptor (Homo sapiens) (UniProt P06401); assay: qHTS assay to identify small molecule antagonists of the progesterone receptor (PR) signaling pathway (AID 1346795; active = well fitted inhibition curve with a large enough effect in the signal ratio in the repeat runs, not every such curve was filed as active; the % refers to the signal ratio)
Procedure, shortened: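 After 6 hr plating at 37C in 2% stripped-serum medium, PR-UAS-bla HEK293T cells got compounds, then 1 nM R5020. Sixteen hours later, LiveBLAzer substrate was applied for 2 hr at room temperature and fluorescence was recorded.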

[11] = qHTS assay to identify small molecule agonists of the progesterone receptor (PR) signaling pathway - cell viability counter screen (AID 1346799; calls by dose curve; note: nearly all actives have a fitted effect of over 45% in size)
Procedure, shortened: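 Viability was scored by ATP luminescence (CellTiter-Glo, 30 min, room temperature) in the same wells used for the reporter readout, after 16 hr compound exposure of PR-UAS-bla HEK293T cells.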

[12] = qHTS assay to identify small molecule antagonists of the TGF-beta/Smad signaling pathway - cell viability counter screen (AID 1346824); note: nearly all actives have a fitted effect of over 50% in size
Procedure, shortened: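 Cytotoxicity counter-screen run in the same wells as the beta-lactamase Smad reporter read: CellTiter-Glo luminescence after 30 min at room temperature. HEK 293T SBE-bla cells had 5 hr compound exposure at 37 C with TGF-beta1 (0.25 ng/mL stock).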

[13] = qHTS assay to identify small molecule agonists of the TGF-beta/Smad signaling pathway - cell viability counter screen (AID 1346829); note: top concentration of the series differs between compounds; nearly all actives have a fitted effect of over 45% in size
Procedure, shortened: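 Cytotoxicity counter screen: CellTiter-Glo luminescence (30 min, room temperature) measured in the SBE-bla HEK 293T reporter wells after 5 hr compound treatment at 37 C and the 2 hr substrate step.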

[14] = qHTS assay to identify small molecule agonists of the TGF-beta/Smad signaling pathway (AID 1346859; active = well fitted activation curve with a large enough effect in the signal ratio in the repeat runs, not every such curve was filed as active; the % refers to the signal ratio; note: series mostly up to about 77 µM)
Procedure, shortened: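 Dual-wavelength fluorescence (460/530 nm emission) quantified beta-lactamase expression under the Smad binding element in HEK 293T cells following 5 hr compound treatment at 37 C.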

[15] = biological target: Thyrotropin-releasing hormone receptor (Homo sapiens) (UniProt P34981); assay: qHTS assay to identify small molecule antagonists of the thyrotropin-releasing hormone receptor (TRHR) signaling pathway (AID 1346877; active = well fitted inhibition curve with a large enough effect in the repeat runs, not every such curve was filed as active; note: series mostly up to about 51 µM)
Sequence of Thyrotropin-releasing hormone receptor (Homo sapiens) (P34981 whole entry, looked up): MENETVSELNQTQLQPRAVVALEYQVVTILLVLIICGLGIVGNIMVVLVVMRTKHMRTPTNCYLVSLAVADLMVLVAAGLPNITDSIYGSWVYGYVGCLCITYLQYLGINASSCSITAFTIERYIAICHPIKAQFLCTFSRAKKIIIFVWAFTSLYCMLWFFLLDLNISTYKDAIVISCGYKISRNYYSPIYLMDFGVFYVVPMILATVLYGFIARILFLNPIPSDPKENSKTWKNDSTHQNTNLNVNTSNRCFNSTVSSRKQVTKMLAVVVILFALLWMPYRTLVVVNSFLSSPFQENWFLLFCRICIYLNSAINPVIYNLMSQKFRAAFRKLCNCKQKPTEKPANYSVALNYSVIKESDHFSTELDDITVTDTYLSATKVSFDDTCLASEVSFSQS
Procedure, shortened: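 Antagonist mode: after a 5 min room-temperature compound exposure, cells were stimulated with 1 nM (final) TRH. Dye-loaded TRHR-HEK293 cells were used, and calcium-dependent fluorescence was followed for 3 min, with 15-point titrations run in triplicate.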

[16] = biological target: Estrogen receptor beta (Homo sapiens) (UniProt Q92731); assay: qHTS assay to identify small molecule antagonists of the estrogen receptor beta (ER-beta) signaling pathway (AID 1259378; active = well fitted inhibition curve with a large enough effect in the signal ratio in the repeat runs, not every such curve was filed as active; the % refers to the signal ratio)
Procedure, shortened: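 Antagonist mode: compounds added to beta-lactamase reporter HEK293T ER-beta-UAS cells stimulated with E2 (1nM final), 16 hr at 37C. LiveBLAzer B/G FRET substrate, 2 hours room temperature, fluorescence read-out.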

[17] = qHTS assay to identify small molecule agonists of the estrogen receptor beta (ER-beta) signaling pathway - cell viability counter screen (AID 1259380); note: nearly all actives have a fitted effect of over 30% in size
Procedure, shortened: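 Cell viability counter screen: CellTiter-Glo luminescence (30 min, room temperature) measured in the same wells as the beta-lactamase readout, after 16 hr compound exposure at 37C of ER-beta-bla HEK293T cells in 2% charcoal-stripped FBS medium.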

[18] = biological target: Estrogen receptor (Homo sapiens) (UniProt P03372); assay: qHTS assay to identify small molecule agonists of the estrogen receptor alpha (ER-alpha) signaling pathway in the presence of an antagonist (AID 1259383; calls by dose curve; note: top concentration of the series differs between compounds; nearly all actives have a fitted effect of over 15% in size)
Sequence of Estrogen receptor (Homo sapiens) (P03372 whole entry, looked up): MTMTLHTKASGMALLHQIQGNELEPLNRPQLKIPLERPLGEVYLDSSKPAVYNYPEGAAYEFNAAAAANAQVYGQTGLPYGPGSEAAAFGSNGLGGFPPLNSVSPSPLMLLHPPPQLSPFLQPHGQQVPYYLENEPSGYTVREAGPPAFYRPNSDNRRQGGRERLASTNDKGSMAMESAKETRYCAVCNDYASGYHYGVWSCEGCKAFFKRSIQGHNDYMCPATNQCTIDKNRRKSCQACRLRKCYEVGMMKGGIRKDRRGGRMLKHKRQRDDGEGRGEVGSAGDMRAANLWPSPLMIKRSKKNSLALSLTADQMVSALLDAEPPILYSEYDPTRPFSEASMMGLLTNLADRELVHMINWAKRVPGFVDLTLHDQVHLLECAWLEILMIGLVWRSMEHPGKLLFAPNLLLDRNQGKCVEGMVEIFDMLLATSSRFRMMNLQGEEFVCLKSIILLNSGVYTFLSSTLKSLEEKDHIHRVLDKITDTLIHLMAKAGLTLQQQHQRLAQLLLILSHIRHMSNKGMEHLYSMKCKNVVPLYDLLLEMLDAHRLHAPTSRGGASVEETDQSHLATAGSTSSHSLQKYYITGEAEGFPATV
Procedure, shortened: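 Agonist-mode confirmation run in the presence of 10.0nM (final) ICI-182,780 antagonist. The reporter was ERE-driven luciferase in VM7Luc4E2 cells, grown in charcoal-stripped serum. Cells were exposed to 15-concentration compound series for 22hr, then ONE-Glo luminescence was read.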

[19] = qHTS assay to identify small molecule antagonists of the progesterone receptor (PR) signaling pathway - cell viability counter screen (AID 1346798); note: series mostly up to about 92 µM; nearly all actives have a fitted effect of over 50% in size
Procedure, shortened: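 Viability was determined by ATP-based luminescence (CellTiter-Glo) in PR-UAS-bla HEK293T cells cultured in 2% charcoal-stripped serum and incubated 16 hr with compounds under R5020 stimulation.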
% is set by controls: 0 for no effect and ±100 for the full control effect.

Nc1cc(C(Cl)=C(Cl)Cl)c(S(N)(=O)=O)cc1S(N)(=O)=O
inactive: Potency [1] | Potency [2] | outcome [3] | Potency [4] | Potency [5] | outcome [6] | Potency [7] | outcome [8] | Potency [9] | Potency [10] | Potency [11] | outcome [12] | outcome [13] | outcome [14] | outcome [15]

CC(=O)OC(C)(C)C
inactive: Potency [1] | Potency [2] | Potency [16] | Potency [4] | Potency [17] | Potency [5] | Potency [18] | outcome [8] | Potency [9] | Potency [10] | Potency [19] | Potency [11] | outcome [12] | outcome [13] | outcome [14] | outcome [15]

OCc1ccccn1
inactive: Potency [1] | Potency [2] | outcome [3] | Potency [4] | Potency [17] | Potency [5] | Potency [18] | outcome [6] | Potency [7] | outcome [8] | Potency [9] | Potency [10] | Potency [19] | Potency [11] | outcome [13] | outcome [14]

O=C1OC(=O)c2cc([N+](=O)[O-])ccc21
inactive: Potency [1] | Potency [2] | Potency [16] | Potency [4] | Potency [17] | Potency [5] | Potency [18] | outcome [6] | Potency [7] | outcome [8] | Potency [9] | Potency [10] | Potency [19] | Potency [11] | outcome [12] | outcome [13] | outcome [14] | outcome [15]

Cn1ccc2cc3c(cc21)CCN3C(=O)Nc1cccnc1
inactive: activity change [1] 11% [at 18.9 µM, stronger effect = higher value] | activity change, negative = inhibition [2] 1.03% [at 19 µM] | activation [3] -2.3% [at 19 µM] | activity change, negative = cytotoxicity [4] 2.26% [at 19 µM] | activity change, negative = cytotoxicity [5] -14.8% [at 19 µM] | activation [18] 12% [at 19 µM] | cAMP activity change [6] -0.339% [at 18.9 µM] | activity change, negative = cytotoxicity [8] -5.2% [at 19 µM] | activation [9] 1.39% [at 19 µM] | activity change, negative = inhibition [10] -0.261% [at 18.9 µM] | activity change, negative = cytotoxicity [19] -18% [at 18.9 µM] | activity change, negative = cytotoxicity [11] 0.965% [at 19 µM] | viability change, negative = cytotoxic [12] 10.7% [at 15.8 µM] | activity change, negative = cytotoxicity [13] -1.62% [at 15.8 µM] | activation [14] 2.76% [at 15.8 µM] | activity, negative = inhibition [15] -16.1% [at 10.5 µM]

C[C@H]1O[C@@H](n2cc(F)c(=O)[nH]c2=O)[C@H](O)[C@@H]1O
inactive: Potency [1] | Potency [2] | outcome [3] | Potency [16] | Potency [4] | outcome [6] | Potency [7] | outcome [8] | Potency [9] | Potency [10] | Potency [19] | outcome [13] | outcome [14] | outcome [15]

CCCC=O
inactive: Potency [1] | Potency [2] | Potency [16] | Potency [4] | Potency [17] | Potency [5] | outcome [6] | Potency [7] | outcome [8] | Potency [9] | Potency [10] | Potency [19] | Potency [11] | outcome [12] | outcome [13] | outcome [14]

O=C(O)c1cccc(C(=O)O)n1
inactive: Potency [1] | Potency [2] | Potency [16] | Potency [4] | Potency [17] | Potency [5] | Potency [18] | outcome [6] | Potency [7] | outcome [8] | Potency [9] | Potency [10] | Potency [19] | outcome [12] | outcome [13] | outcome [14] | outcome [15]

Source: PubChem BioAssay (Tox21)
